RXFP1 antag: RXFP1 (human) relaxin receptor antagonism. Q9HBX9. HEK293-RXFP1, relaxin-stimulated cAMP HTRF, 30 min; stronger effect = lower value. activity change, negative = inhibition, % at 57.5 µM. 0.59% of 350,000 active. AID 1259400;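 active means activity change of -60% or lower, but not beyond a set lower limit; inconclusive means change between -60% and -40%, or beyond the set limit; inactive means change above -40%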; further: on the % scale 0 is the no-effect control and ±100 the full control effect
Target sequence (Q9HBX9 whole entry, looked up): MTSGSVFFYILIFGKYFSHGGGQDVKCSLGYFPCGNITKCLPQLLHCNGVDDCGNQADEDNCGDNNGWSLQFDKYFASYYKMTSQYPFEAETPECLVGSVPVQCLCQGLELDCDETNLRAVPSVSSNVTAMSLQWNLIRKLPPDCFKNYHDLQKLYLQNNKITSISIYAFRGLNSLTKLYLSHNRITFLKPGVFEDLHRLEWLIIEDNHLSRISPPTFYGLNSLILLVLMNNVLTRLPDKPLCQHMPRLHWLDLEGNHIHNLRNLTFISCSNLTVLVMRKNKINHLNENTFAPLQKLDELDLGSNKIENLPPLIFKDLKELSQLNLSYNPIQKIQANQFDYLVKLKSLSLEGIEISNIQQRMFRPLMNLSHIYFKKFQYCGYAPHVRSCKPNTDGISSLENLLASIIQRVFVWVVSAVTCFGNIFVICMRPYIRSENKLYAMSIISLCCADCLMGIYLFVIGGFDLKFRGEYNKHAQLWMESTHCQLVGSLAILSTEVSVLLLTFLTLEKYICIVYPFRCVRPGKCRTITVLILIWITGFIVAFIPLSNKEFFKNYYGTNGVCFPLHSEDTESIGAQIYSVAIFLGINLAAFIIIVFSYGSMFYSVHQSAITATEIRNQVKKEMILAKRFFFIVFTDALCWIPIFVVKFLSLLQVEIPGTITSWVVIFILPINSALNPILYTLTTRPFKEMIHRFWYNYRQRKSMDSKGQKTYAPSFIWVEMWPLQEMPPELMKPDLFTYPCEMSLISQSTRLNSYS
gsp ag: gsp mutant agonism. gsp mutant cells, cAMP HTRF, 30 min. Potency, µM (series often up to 76.9 µM), for inactives: at the top dose activation (cAMP increase), hits mostly activators. 0.13% of 340,000 active. AID 624287; active means well fitted activation curve with a large enough effect; inconclusive means small, poorly fitted or top-dose-only effect, or another doubt; inactive means no such curve, though single readings can be large or run the other way; cell line not stated here;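 further: phosphodiesterase inhibitor Ro 20-1724 added with compounds to block cAMP breakdown; potency means the concentration at half of the fitted maximal effect; nearly all actives have a fitted effect of over 60% in size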
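Cells in DMEM/10% FBS with G418 were pretreated with compounds in DMSO plus […] (300 uM stock) for 30 min at 37C. cAMP was measured by HTRF (cAMP-d2 plus anti-cAMP antibody-K) after 30 min at room temperature.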
Giardia killer: kills Giardia lamblia; Giardia lamblia trophozoite viability; activity change, % at 7.66 µM, hits read low; 0.15% of 340,000 active; AID 540267; in the data active means activity change below about -80%; inconclusive means between about -30% and that limit;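 further: parasites exposed to compound for two days anaerobically before the ATP read; on the % scale 0 is the no-effect control and ±100 the full control effect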
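ATP-content bioluminescence gauges trophozoite survival. Cells (100/well) receive compound and incubate anaerobically for 48 hrs at 37 deg C; detection reagent follows for 15-30 min at room temperature.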
gsp antagonist: antagonists of gsp mutant (McCune-Albright syndrome); gsp-mutant cells, cAMP HTRF, 30 min; Potency, µM (titrated, usually from 76.9 µM), for inactives: at the top dose activity change, negative = inhibition, usual class: inhibitors; 0.4% of 340,000 active; calls by dose curve; cell line not stated here;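 further: intracellular cAMP measured with PDE inhibitor Ro 20-1724 present during compound exposure; potency means the concentration at half of the fitted maximal effect; on the % scale 0 is the no-effect control and ±100 the full control effect; nearly all actives have a fitted effect of over 65% in size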
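HTRF cAMP read-out (cAMP-d2 plus anti-cAMP antibody-K in lysis buffer, 30 min RT). Before lysis, cells are exposed to compounds with […] for 30 min at 37C in DPBS containing Ca/Mg, BSA and Tween 20.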
FBPA coupling cs: inhibits coupling enzyme system, counter-screen for aldolase hits; activity change, negative = inhibition, % at 58.2 µM, hits read low; 0.67% of 290,000 active; coupling enzyme system counterscreen, AmpLite Red fluorescence; AID 2472; in the data active means activity change below about -30%; further: on the % scale 0 is the no-effect control and ±100 the full control effect
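Coupling enzymes only (glyceraldehyde-3-phosphate) + compound, at 57.5 uM final, 10 min RT; add substrate/coupling/AmpLite Red mix, 20 min RT; fluorescence ex 525/em 598 nm. Actives flag coupling-system interference.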
RXFP1 ag: RXFP1 (human) receptor agonism | Q9HBX9 | HEK293T-RXFP1 cAMP TR-FRET, 30 min; response scale: percent of porcine relaxin response, buffer zero | Potency, µM (series often up to 57.5 µM), inactives show at the top dose activation, usual class: activators | 0.3% of 370,000 active | AID 2676; active means well fitted activation curve with a large enough effect; inconclusive means small, poorly fitted or top-dose-only effect; further: potency means the concentration at half of the fitted maximal effect; on the % scale 0 is the no-effect control and ±100 the full control effect; nearly all actives have a fitted effect of over 60% in size
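cAMP rise read by TR-FRET after 30 min, 37C compound exposure (up to 58 uM) in RXFP1-transfected HEK293 cells with Ro 20174 present. EC50 from Hill-equation fits, with 29 nM porcine relaxin as 100% and buffer as basal.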
* hit, by the source's call; ! = not active in a repeat; [ ] = another dose, or the depositor's remark. The list is not random: actives were taken first. Their share in the collection is about 1.6%.

`CCN1CCN(c2cc(N3CCc4ccccc4C3)c(F)cc2[N+](=O)[O-])CC1` gave RXFP1 antag -115.2*, gsp ag -3.3%, Giardia killer -0.3, gsp antagonist 16.8%, FBPA coupling cs -2.7 and RXFP1 ag 0.8%.
For COc1ccc(CCN2C(=O)c3[nH]nc(-c4ccccc4O)c3C2c2cccc(Cl)c2)cc1 (stereo not given) the results were RXFP1 antag -4.5, gsp ag inconclusive, Giardia killer 24.3, gsp antagonist 0.1%, FBPA coupling cs -1.2 and RXFP1 ag 3.0%.
For O=C(N/N=C/c1ccc(OCc2ccccc2)cc1)c1ccncc1 the results were RXFP1 antag -3.5, gsp ag 0.9%, Giardia killer 6.2, gsp antagonist -11.1%, FBPA coupling cs 4.6 and RXFP1 ag -0.2%.
O=C(N/N=C/c1sc(N2CCOCC2)nc1-c1ccccc1)c1ccccc1O was read as RXFP1 antag inconclusive, gsp ag 9.1%, Giardia killer 2.0, gsp antagonist 39.8µM*, FBPA coupling cs -1.1 and RXFP1 ag -0.4%.
For COc1cc(/C=N/NC(=O)Cn2cnc3c2c(=O)n(C)c(=O)n3C)cc(OC)c1OC the results were RXFP1 antag -6.3, gsp ag 32.2%[15.4 µM], Giardia killer -11.4, gsp antagonist 9.1%, FBPA coupling cs -0.4 and RXFP1 ag 19.3%.
For COc1ccc(C(=O)NCC(=O)OCC(=O)NC(=O)c2ccc(C(C)(C)C)cc2)cc1OC the results were RXFP1 antag 0.8, gsp ag 0.0%, Giardia killer 18.4, gsp antagonist 50.1µM* and RXFP1 ag -0.3%.
CCOc1ccc(N=C(C)C2=C(O)c3ccccc3C2=O)cc1 was read as RXFP1 antag -62.7*, gsp ag 14.8%, Giardia killer -1.7, gsp antagonist -11.5%, FBPA coupling cs -0.8 and RXFP1 ag 20.7%.
CCOC(=O)C1CCN(C(=O)c2c(C)oc3c2C(=O)c2ccccc2C3=O)CC1 was read as gsp ag -10.5%, Giardia killer inconclusive, gsp antagonist 7.4%, FBPA coupling cs -46.7* and RXFP1 ag 5.1%.
COc1ccccc1NC(=O)CCCc1nnc2n(C)c(=O)c3sccc3n12 was read as RXFP1 antag 11.0, gsp ag 12.6µM*, Giardia killer 0.2, gsp antagonist 10.6%, FBPA coupling cs 3.4 and RXFP1 ag 4.47µM*.
Screening Cc1cc(N2CCN(S(=O)(=O)c3ccc(Cl)c(Cl)c3)CC2)c2ccccc2n1 returned RXFP1 antag 1.0, gsp ag 2.1%, Giardia killer -4.3, gsp antagonist -21.1%, FBPA coupling cs -1.8 and RXFP1 ag 3.0%.
`Cc1cc(C(=O)COC(=O)c2ccc(O)cc2O)c(C)n1-c1ccccc1` gave RXFP1 antag -87.2*, gsp ag -47.2%, Giardia killer 11.9, gsp antagonist inconclusive and RXFP1 ag -3.0%.
`COc1ccc(Nc2ccc(OC)cc2)cc1` gave RXFP1 antag -28.1, gsp ag -0.1%, Giardia killer 4.3, gsp antagonist 0.0%, FBPA coupling cs -40.6* and RXFP1 ag -4.4%.
`Cc1nnc2sc(SCC(=O)N3CCC(C)CC3)nn2c1=O` gave RXFP1 antag 7.6, gsp ag inconclusive, Giardia killer -0.9, gsp antagonist 2.7% and RXFP1 ag inconclusive.
For O=S(=O)(c1ccccc1)[C@@]1(c2ccc(Br)cc2)C[C@@H]2ON=C(c3ccccc3)[C@@H]2C1 the results were Giardia killer 4.9, gsp antagonist 11.2µM* and RXFP1 ag -0.1%.
O=C(NCCc1ccccc1)c1ccc2c(=O)[nH]c3c(C(=O)NCC4CCCO4)sc(=S)n3c2c1 (stereo not given) was read as RXFP1 antag -5.6, gsp ag -9.2%[15.4 µM], Giardia killer -3.0, gsp antagonist inconclusive and RXFP1 ag -2.2%.
CC(=O)c1sc(N/N=C\c2c(O)ccc3ccccc23)nc1C was read as RXFP1 antag -82.2*, gsp ag 12.0%, Giardia killer -17.5 and gsp antagonist -6.0%.
Screening CN(C)c1ccc(N/C=C/C(=O)c2ccccc2)cc1 returned RXFP1 antag -109.6*, gsp ag 9.1%, Giardia killer -4.8, gsp antagonist -10.8%, FBPA coupling cs -20.7 and RXFP1 ag -3.0%.
For Cc1cccc(-c2c3c(=O)n(C)c(=O)n(C)c3cn2-c2cc(N)c(Cl)cc2Cl)c1 the results were RXFP1 antag -23.3 and RXFP1 ag 3.4%.
For Oc1ccc(N=Cc2ccc(OCc3ccccc3)cc2)cc1 the results were RXFP1 antag -14.1, gsp ag -5.7%, Giardia killer -0.7, gsp antagonist -6.5%, FBPA coupling cs -32.1* and RXFP1 ag 0.8%.
Screening CC(C)(C)C(=O)NCCc1nc2ccccc2n1CCCCOc1ccc(Cl)cc1 returned RXFP1 antag -84.9* and RXFP1 ag -1.0%.
CC1Cc2cc(S(=O)(=O)CCC(=O)Nc3cccc(F)c3)ccc2N1C(=O)C1CC1 (stereo not given) was read as RXFP1 antag 12.8 and RXFP1 ag 1.0%.
`CC(=O)c1sc(NC(=O)C(C)C)nc1C` gave RXFP1 antag 7.5, gsp ag inconclusive, Giardia killer 0.5, gsp antagonist 27.2% and RXFP1 ag 8.91µM*.
For Cc1ccc(NC(=O)CSc2nc(O)cc(=O)n2-c2ccc(C)cc2)cc1 the results were RXFP1 antag -35.1, gsp ag -57.7%, Giardia killer 27.3, gsp antagonist 2.3% and RXFP1 ag 1.6%.
Cc1ccc(Sc2cncc3sc(C(N)=O)cc23)cc1 was read as FBPA coupling cs 5.2.
COCCCNC(=S)N1CCN(c2nc(-c3ccccc3)cs2)CC1 was read as RXFP1 antag -0.1, gsp ag inconclusive, Giardia killer 4.4, gsp antagonist 31.6µM*, FBPA coupling cs -3.7 and RXFP1 ag 0.1%.
O=[N+]([O-])c1cc2c(c(CSc3ncccn3)c1)OCOC2 was read as RXFP1 antag 11.1, gsp ag 54.4%[15.4 µM], Giardia killer -7.2, gsp antagonist 12.4%, FBPA coupling cs -0.1 and RXFP1 ag 14.1µM*.
`COc1ccc(-n2c(C)cc(C(=O)COC(=O)c3ccc(O)cc3O)c2C)cc1` gave RXFP1 antag -32.8, gsp ag 3.7%, Giardia killer 4.6, gsp antagonist 31.6µM* and RXFP1 ag -0.6%.
Screening C=CC1=C2C=C(C3CC3)N(CCCOC(C)C)C=C2C(=O)C(C)(OC(=O)c2ccco2)C1=O (stereo not given) returned FBPA coupling cs -32.4*.
